Sampled rows, rich in hits. Any-hit rate of the full collection: about 19%.
DT40 TDP1 no CPT – qHTS for Inhibitors of human tyrosyl-DNA phosphodiesterase 1 (TDP1): qHTS in cells in absence of CPT. DT40 Tdp1-/- hTDP1 cells, no CPT, ATP luminescence, 48 h. Potency, µM (titrated, usually from 46.2 µM), without a hit: top-dose activity change, negative = growth inhibition, hits mostly inhibitors. actives 15% (n = 420,000). AID 686978, 2013; further: potency means the concentration at half of the fitted maximal effect; nearly all actives have a fitted effect of over 55% in size
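Chicken DT40 Tdp1-/- cells stably complemented with human TDP1 were seeded at 400 cells/well with DMSO in place of 20 nM camptothecin. After compound pinning, cells grew at least 48 hr at 37 °C; viability read by CellTiter-Glo luminescence.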
HT1080-NT tox – qHTS for induction of synthetic lethality in tumor cells producing 2HG: qHTS for the HT-1080-NT fibrosarcoma cell line; HT-1080-NT fibrosarcoma viability, CellTiter-Glo ATP luminescence, 48 h; Potency, µM (titrated, usually from 46.1 µM), without a hit: at the highest dose activity, negative = less viability, actives largely listed as cytotoxic; actives 1.6% (n = 360,000);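 further: NT is the 2HG producing partner of a matched IDH1 knockdown line; potency means the concentration at half of the fitted maximal effect; 0% = DMSO-treated cells and -100% = media-only wells without cells; nearly all actives have a fitted effect of over 55% in size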
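Viability by CellTiter-Glo luminescence after 48 h compound exposure at 37C of HT-1080-NT cells (750/well, RPMI, 5% FBS). % activity scaled between DMSO wells and medium-only wells, then curve-fitted and categorized by curve class.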
HT1080 IDH1KD tx – qHTS for induction of synthetic lethality in tumor cells producing 2HG: qHTS for the HT-1080-IDH1KD cell line; HT-1080 IDH1 knockdown viability, ATP luminescence, 48 h; Potency, µM (highest dose often 46.1 µM), for inactives: at the highest dose activity, negative = toxicity, usual class: cytotoxic; actives 2% (n = 360,000);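 further: potency means the concentration at half of the fitted maximal effect; 0% = DMSO wells and -100% = cell-free medium wells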
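In this qHTS, HT-1080 cells depleted of IDH1 are exposed for 48 h at 37 °C to compound titrations. Toxicity is scored from CellTiter-Glo luminescence, with DMSO as full viability and medium alone as none.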
IL-1B inflam inh – qHTS for Inhibitors of Inflammasome Signaling: IL-1-beta AlphaLISA Primary Screen. actives 4.7% (n = 360,000). THP-1 LPS/ATP IL-1B secretion, AlphaLISA, 16 h; hits give low values. activity change, % at 57.5 µM; in the data active means activity change below about -50%; inconclusive means mostly about -30% to -49%
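THP-1 cells pretreated 1 hr with compounds (up to 57.5 uM final), then stimulated with LPS (250 ng/mL final) plus ATP (1.25 mM final); secreted IL-1B measured by AlphaLISA after 16 hr, decreased signal indicating inhibition.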
uPA generation – qHTS for Inhibitors of Cell Surface uPA Generation | AID 540303, 2011 | cell surface uPA generation assay, qHTS | actives 0.31% (n = 330,000) | Potency, µM (titrated, usually from 38.3 µM), without a hit: at the top dose activity change, negative = inhibition, usual class: inhibitors; active means well fitted inhibition curve with a large enough effect; inconclusive means small, poorly fitted or top-dose-only effect; inactive means no such curve, though single readings can be large or run the other way; tested in mouse RAW 264.7 cells; further: potency means the concentration at half of the fitted maximal effect; nearly all actives have a fitted effect of over 55% in size
TDP1 cell CPT – qHTS for Inhibitors of human tyrosyl-DNA phosphodiesterase 1 (TDP1): qHTS in cells in presence of CPT; chicken DT40 Tdp1-/-;hTDP1 cells + 20 nM CPT, ATP luminescence, 48 h; Potency, µM (doses to about 46.2 µM), for the others: at the top dose activity change, negative = growth inhibition, usual class: inhibitors; actives 12% (n = 420,000); further: potency means the concentration at half of the fitted maximal effect; nearly all actives have a fitted effect of over 55% in size
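Cell growth measured by CellTiter-Glo luminescence after a minimum 48 h, 37 C compound exposure with 20 nM CPT in Tdp1-knockout DT40 cells stably expressing hTDP1, seeded 400/well; qHTS titration format.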
* marks the source's active call; other numbers are inactive results; ? = inconclusive; . = not tested or not shown; [ ] = dose if it differs, or a comment. Unless noted, the call rests on the fitted dose curve; in most records, active means well fitted curve in the direction sought with a large enough effect; inconclusive means small, poorly fitted or top-dose-only effect, or another doubt; inactive means no such curve, though single readings can be large; an effect the other way counts as inactive or inconclusive. Unless noted, on the % scale 0 is the no-effect control and ±100 the full control effect.

SMILES | DT40 TDP1 no CPT | HT1080-NT tox | HT1080 IDH1KD tx | IL-1B inflam inh | uPA generation | TDP1 cell CPT
COc1ccc(NC(=O)c2ccc(NC(=O)c3ccco3)cc2)c(OC)c1 | ? | 7% | 4% | -50* | -3% | ?
C=CCOc1ccc(/C=N/NC(=O)c2cc3c(OC)cc(OC)cc3[nH]2)cc1 | 26µM* | ? | ? | -18 | -28% | ?
O=C(Nc1ccc(Cl)c(S(=O)(=O)N2CCCCC2)c1)c1ccco1 | ? | 0% | -6% | -15 | -1% | -25%
Nc1cc(=O)[nH]c(SCC(=O)N2N=C(c3ccc(Cl)cc3)CC2c2ccco2)n1 (centres undefined) | ? | -19% | -19% | -26 | 0% | 18µM*
COc1ccc(NC(=O)c2ccc(CN3CCc4ccccc4C3)cc2)c(OC)c1 | ? | 2% | 8% | -2 | 1% | 23µM*
Cc1ccc(/C=N/n2c(C)nnc2C)cc1 | -1% | -3% | -6% | 26 | -4% | -8%
Cc1ccc(CN(C)C(=O)c2cccc(S(=O)(=O)N3CCN(Cc4ccccc4)CC3)c2)o1 | ? | -11% | -12% | 1 | 1% | ?
CCCCN(CC)CCCNC(=O)Cn1nc(CC)n2c(cc3sccc32)c1=O | ? | . | . | . | . | -15%
CCOc1ccccc1C(=O)Nc1ccc(S(=O)(=O)N2CCN(C)CC2)cc1 | -15% | -2% | 1% | 4 | 13% | ?
CCOc1ccccc1NC(=O)COC(=O)C12CC3CC(CC(O)(C3)C1)C2 | -29% | 3% | 3% | 7 | 13% | -28%
COc1cc(C2C(C#N)=C(N)Oc3cc(N)ccc32)cc(OC)c1OC (centres undefined) | 0.65µM* | ? | 0.58µM* | 14 | -13% | 0.92µM*
O=C(COC(=O)c1ccc2ccccc2n1)Nc1cccc(S(=O)(=O)NC2=NCCCCC2)c1 | -13% | -8% | -6% | 2 | 7% | -7%
COc1ccc(C2C(C(C)=O)=C(C)N=c3s/c(=C\c4ccco4)c(=O)n32)c(OC)c1 (centres undefined) | -15% | 5% | 1% | -29 | 2% | 8.2µM*
Cc1ccc(-n2c(=O)c3sccc3n(CC(=O)NCc3ccco3)c2=O)cc1 | -2% | 17% | -4% | 7 | . | -26%
COc1ccccc1-c1nc(SCC(=O)Nc2ccc(C)c(C)c2)n[nH]1 | 23µM* | . | . | . | . | 23µM*
Cc1cccc2cc(C(c3nnnn3C3CCCC3)N3CCOCC3)c(=O)[nH]c12 (centres undefined) | -12% | 6% | 4% | -9 | -3% | -3%
CCOc1ccc(NS(=O)(=O)c2ccc(C(=O)NCC(c3ccc(OC)cc3)N3CCOCC3)cc2)cc1 (centres undefined) | ? | -6% | -8% | -9 | -6% | -27%
COc1ccc(-c2nc(CCNS(=O)(=O)c3ccc4c(c3)OCCO4)cs2)cc1 | 16µM* | -15% | -5% | 8 | 0% | 18µM*
COc1ccc(CCN(C)C2CC(=O)N(c3ccccc3)C2=O)cc1OC (centres undefined) | ? | 8% | 5% | 21 | 2% | 9.2µM*
COc1cc(NS(=O)(=O)c2cc3c(cc2C)n(C)c(=O)c(=O)n3C)cc(OC)c1 | ? | . | . | . | . | -20%
Cc1ccc(Cn2cc(CCC(=O)NC3CCCCC3)c3ccccc32)cc1 | 15µM* | . | . | . | . | ?
O=C(NC1=NCCS1)c1cccc(S(=O)(=O)N2CCOCC2)c1 | 10% | 4%[9.24 µM] | 9% | 3 | -5% | 1%

Screening results deposited in PubChem by National Center for Advancing Translational Sciences (NCATS).
